# Screening data: PubChem BioAssay, National Center for Advancing Translational Sciences (NCATS)
# VP16 counter – counter-screen for ROR gamma inhibitors: Gal4-VP16 reporter | Drosophila S2 Gal4-VP16 UAS-luciferase, luminescence, 20 h | Potency, µM (series often up to 53.6 µM), without a hit: top-dose activity, negative = inhibition, hits mostly inhibitors | 310,000 compounds, 3.5% hits | AID 2546;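 note: Gal4-VP16 expression switched on by copper sulfate through the metallothionein promoter; potency is the fitted concentration of half-maximal effect; nearly all actives have a fitted effect of over 50% in size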
# ELG1 DNA repair – ELG1-dependent DNA repair inhibition | HEK293T ELG1-luciferase reporter, luminescence, 16 h; DNA damage induced by 5-fluorouridine | Potency, µM (series often up to 46.1 µM), without a hit: at the top dose activity change, negative = inhibition, actives largely listed as inhibitors | 330,000 compounds, 2.3% hits | AID 504467; note: potency is the fitted concentration of half-maximal effect; nearly all actives have a fitted effect of over 55% in size
#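 Reporter activity after DNA damage by 5-fluorouridine is monitored. Compound-treated cells incubate 16 hr at 37 °C, then ONE-Glo is added for 30 min before luminescence reading.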
# TSHR antagonist – antagonists of human thyroid stimulating hormone receptor | activity change, negative = inhibition, % at 11.5 µM | 330,000 compounds, 0.2% hits | AID 504810 | P16473 | TSHR-expressing cells, TSH-stimulated cAMP HTRF, 2 h; stronger effect = lower value;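 active = activity change below a set negative limit, meaning inhibition stronger than a set level, cut at about -70% in these data; inconclusive = activity change between two set negative limits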
# Target sequence (P16473 whole entry, looked up): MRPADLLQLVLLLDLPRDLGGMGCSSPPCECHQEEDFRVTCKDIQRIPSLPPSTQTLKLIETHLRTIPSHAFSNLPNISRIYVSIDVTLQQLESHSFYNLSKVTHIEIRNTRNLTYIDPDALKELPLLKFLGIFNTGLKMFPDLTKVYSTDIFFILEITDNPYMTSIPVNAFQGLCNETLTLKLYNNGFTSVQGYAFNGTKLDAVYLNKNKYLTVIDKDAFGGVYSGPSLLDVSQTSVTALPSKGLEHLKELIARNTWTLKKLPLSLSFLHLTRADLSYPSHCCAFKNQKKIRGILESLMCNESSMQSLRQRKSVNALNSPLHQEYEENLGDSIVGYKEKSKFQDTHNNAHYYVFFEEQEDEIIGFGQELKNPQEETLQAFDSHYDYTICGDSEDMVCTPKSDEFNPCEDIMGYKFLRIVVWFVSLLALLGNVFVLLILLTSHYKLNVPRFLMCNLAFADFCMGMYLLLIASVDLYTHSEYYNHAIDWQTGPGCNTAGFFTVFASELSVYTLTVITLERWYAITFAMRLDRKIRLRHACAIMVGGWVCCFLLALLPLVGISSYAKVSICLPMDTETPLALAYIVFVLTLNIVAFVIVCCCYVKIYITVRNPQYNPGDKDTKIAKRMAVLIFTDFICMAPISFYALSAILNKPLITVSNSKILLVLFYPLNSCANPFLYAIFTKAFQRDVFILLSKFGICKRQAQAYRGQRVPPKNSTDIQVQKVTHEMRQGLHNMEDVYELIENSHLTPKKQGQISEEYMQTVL
#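 Read-out is FRET at 665 nm (cryptate excitation 337 nm) from a cryptate-tagged anti-cAMP antibody, competed by cell cAMP against cAMP-d2. Compounds are tested on freshly harvested TSHR cells challenged with 4nM TSH (EC80) for 2 hours at 37 deg C.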
# B2AR arrestin – agonists driving beta-arrestin recruitment to human beta2-adrenergic receptor; 330,000 compounds, 0.02% hits; beta-arrestin recruitment to beta2AR, cell-based reporter; P07550; Potency, µM (series often up to 46.1 µM), for the others: top-dose activation, most hits filed as activators;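 note: potency is the fitted concentration of half-maximal effect; 0% = DMSO controls and full agonism = EC100 isoproterenol or metaproterenol; nearly all actives have a fitted effect of over 65% in size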
# RORgamma inh – ROR gamma (mouse) transcription inhibition; P51450; Drosophila S2 Gal4-RORgamma UAS-luciferase reporter, 20 h; Potency, µM (doses to about 53.6 µM), without a hit: at the highest dose activity change, negative = inhibition, actives largely listed as inhibitors; 310,000 compounds, 5.4% hits; AID 2551; note: potency is the fitted concentration of half-maximal effect; nearly all actives have a fitted effect of over 60% in size
#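 Stable Schneider cell line, Gal4 DNA-binding domain fused to ROR gamma, UAS-luciferase. Cmpd 1 hr RT → CuSO4 700 uM final → 20 hr RT → luciferase reagent 10 min → luminescence.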
# * hit, by the source's call; ? = inconclusive; · = no result shown; [ ] = another dose, or the depositor's remark. Rows were chosen to be rich in hits. Some 7.5% of all compounds tested hit in one or more screens of this group. Unless noted, calls come from the whole dose curve; as a rule, active = well fitted curve in the direction sought with a large enough effect; inconclusive = small, poorly fitted or top-dose-only effect, or another doubt; inactive = no such curve, though single readings can be large; an effect the other way counts as inactive or inconclusive. Unless noted, % is set by controls: 0 for no effect and ±100 for the full control effect.
SMILES,VP16 counter,ELG1 DNA repair,TSHR antagonist,B2AR arrestin,RORgamma inh
CC(=O)SC(C[N+](=O)[O-])c1cn(C(C)=O)c2ccccc12 (stereo unspecified),?,?,-33.3,-0.7%,11.2µM*
CCCCc1ccc(NC(=O)N2CCNC(=O)C2CC(=O)Nc2ccsc2C(=O)OC)cc1 (stereo unspecified),-5.0%,23.1µM*,-1.1,-0.9%,0.1%
Cc1c2c(c(O)c3c(O)cccc13)C(=O)O[C@H]2C1C(N(C)C)C(O)=C(C(N)=O)C(=O)[C@H]1O (stereo partly specified),-9.0%,·,·,·,8.3%
O=C(Nc1ncccc1O)c1ccc(OCC2CCCO2)cc1 (stereo unspecified),?,?,3.1,-0.5%,10µM*
COc1ccc(-c2nc3cnc(Oc4cccc(Cl)c4)nc3n(C3CC3)c2=O)cc1,-0.2%,·,·,·,-4.4%
O=C(NNc1nc2ccccc2s1)Nc1ccccc1,-27.0%,?,-8.8,-0.7%,?
CO[C@H]1COC(=O)[C@H](C)NC(=O)C/C=C\[C@@H](C)[C@@H](NS(=O)(=O)c2ccc(C)cc2)COC(=O)[C@H](OCc2ccccc2)/C=C\[C@@H]1C,1.1%[10 µM],·,·,·,-9.3%[10 µM]
CCOc1cccc(-c2c(C(=O)N/N=C/c3ccsc3)nnn2-c2nonc2N)c1,25.1µM*,-4.0%,8.4,-1.0%,11.2µM*
COc1cc(-c2cc(C(=O)Nc3ccc(N4CCOCC4)cc3)c3ccccc3n2)cc(OC)c1OC,-6.3%,8.2µM*,-2.3,0.1%,-18.6%
CC(C)C[C@@H](CC(=O)N[C@@H](CCCN)CC(=O)N[C@@H]1CCNC[C@H]1C(=O)N[C@H](CC(=O)N[C@@H](CCC(=O)O)CC(=O)O)CC(C)C)NC(=O)[C@@H]1CNCC[C@H]1N,1.0%,·,·,·,7.1%
CCOc1ccc(S(=O)(=O)O)c2cccnc12,-18.1%,·,·,·,-18.9%
FC(F)(F)c1ccccc1-c1cc(NCc2cccs2)ncn1,2.1%,·,·,·,12.8%
CCNC(=O)NCc1cccc(Cl)c1,-10.1%,·,·,·,2.2%
COCCCNC(=O)Cn1c(=O)n(CCCCCC(=O)NCc2ccc3c(c2)OCO3)c(=O)c2sccc21,-0.2%,-6.0%,26.5,0.4%,9.1%
CCN1CCN(C(c2ccccc2)c2sc3nc(C)nn3c2O)CC1 (stereo unspecified),7.5%,-6.9%,1.6,0.4%,-15.9%
CCOC(=O)N1CCN(C(=O)C2CCC(CNS(=O)(=O)c3ccc(Cl)cc3)CC2)CC1 (stereo unspecified),-7.3%,-11.3%,-7.3,-0.3%,32.9%
COc1ccc(C(=O)CSc2cc(C)nc(SCC(=O)c3ccc(C)cc3)n2)cc1,-0.5%,5.17µM*,-8.0,-0.6%,?
O=C(CNCc1ccccn1)Nc1cc(S(=O)(=O)N2CCCCC2)ccc1Cl,-9.3%,?,5.2,0.2%,-8.5%
O=C(/C=C/c1cccc([N+](=O)[O-])c1)c1ccccc1,7.0%,·,·,·,8.1%
CCCCN(CC)C(=O)Cn1ncc2c1-c1cc(C)ccc1OC2,1.2%,-11.9%,4.1,0.1%,-3.6%
COC(=O)[C@@H]1[C@@H](C#N)C2(c3ccccc3-c3ccccc32)N(c2ccc(Cl)cc2)N1C#N,10µM*,-20.5%,-5.3,0.3%,15.8µM*
CCNC(=S)NNc1nc(N2CCCCC2)nc(N2CCOCC2)n1,?,8.1%,7.0,0.0%,14.1µM*
CC1(C)Nc2ccccc2C(=O)N1c1ccccc1,12.2%,0.0%,-10.6,-1.1%,15.6%
COC(=O)N/N=C\c1ccc(OC/C=C/c2ccccc2)c(OC)c1,-10.1%,-0.9%,26.5,0.1%,17.5%
COc1cc(/C=N/Nc2ccccn2)ccc1O,?,?,23.9,0.1%,?
SMILES,VP16 counter,ELG1 DNA repair,TSHR antagonist,B2AR arrestin,RORgamma inh
CC(C)C[C@@H](CC(=O)N[C@H](CC(=O)N[C@@H]1CCNC[C@H]1C(=O)N[C@H](CC(=O)N[C@@H](CCC(=O)O)CC(=O)O)Cc1ccccc1)C(C)C)NC(=O)[C@@H]1CNCC[C@H]1N,1.2%,·,·,·,25.9%
CC(=O)c1cccc(N(CC(=O)NC2CCCCC2)C(=O)CNC(=O)c2cccs2)c1,1.3%,7.0%,5.6,-0.1%,-30.8%
Cc1ccc2nc(-c3cccc(Br)c3)cc(C(=O)NC3=NCCS3)c2c1,4.47µM*,20.6µM*,-10.6,-0.2%,2.51µM*
CCCN1CNC(=S)N(c2ccc(C)cc2C)C1,?,0.7%,9.0,0.6%,3.98µM*
COc1ccc(NC(=O)CN(C)C(=O)c2cc(-c3ccco3)nc3ccccc23)cc1,·,18.3µM*,0.0,0.0%,·
COC(=O)c1c(-c2cc(C)ccc2C)csc1NC(=O)C1CC=CCC1C(=O)O (stereo unspecified),12.6%[10 µM],-1.9%,-10.2,0.2%,9.6%
COc1cccc(-c2c(C(=O)N/N=C/c3ccc(C)o3)nnn2-c2nonc2N)c1,?,4.7%,-9.8,0.4%,10µM*
O=C(NC(=S)Nc1nc2c(ccc3ccccc32)s1)c1cccs1,3.16µM*,7.4%,-9.1,-0.2%,2.51µM*
Cc1oc(-c2ccccc2F)nc1CS(=O)(=O)CC(=O)NCc1ccccc1Cl,-0.6%,-1.3%,0.8,-0.9%,4.4%
CCOC(=O)c1c(NC(=S)NC(=O)c2cnn(CC)c2)sc2c1CCC(C)C2 (stereo unspecified),-5.6%,0.8%,11.1,-0.4%,11.2µM*
O=S(=O)(c1ccc(SCc2cccc(Cl)c2)nc1)N1CCCC1,·,3.0%,-36.9,-1.3%,·
O=C(NCCCN1CCCC1)c1ccc2c(c1)N(Cc1ccccc1F)C(=O)c1ccccc1S2=O (stereo unspecified),8.1%,?,-4.6,12.4%,12.6%
CCCCCCCCCCCCCC(=O)N[C@H](C)[C@@H](O)c1ccccc1,3.1%,·,·,·,-7.8%
CN1CCCN(C(=O)c2cc(-c3cccc4ccccc34)nc3ccccc23)CC1,-5.5%,-22.2%,-76.8*,1.0%,-10.2%
CCN(Cc1ccccc1)c1ccc(/C=N/NC(=O)c2cccc(S(=O)(=O)N3CCOCC3)c2)cc1,7.94µM*,?,-49.9,0.0%,6.31µM*
O=S(=O)(c1ccc2ccccc2c1)N1CCN(c2ccc(O)cc2)CC1,·,-29.9%,-11.0,-0.1%,·
CN1C(=O)/C(=C/c2cn(CC(=O)N3CCCCC3)c3ccccc23)c2ccccc21,1.5%,20.6µM*,-2.5,0.2%,7.3%
COc1cccc(C(=O)N/N=C(/c2ccccc2)c2ccccn2)c1,0.141µM*,22.8%,3.8,-0.1%,0.1µM*
Cc1cc(C)c(C)c(/C=C(/C#N)C(N)=S)c1C,15.8µM*,10.5%,15.4,-1.6%,6.31µM*
CC(C)(C)c1ccc(CSc2nnc(-c3ccccn3)n2Cc2ccco2)cc1,7.08µM*,?,-11.2,0.0%,?
COc1ccc(OC)c(NC(=O)CCN2CCCCCC2)c1,-7.8%,-2.1%,4.9,-0.3%,-18.9%
CC(C)S(=O)(=O)c1csc(C(=O)NN)c1Cl,-17.6%,2.9%,-0.6,-0.3%,10µM*
COc1ccc(CNC(=O)C(C#N)c2nc3ccccc3nc2N2CCCC2)cc1 (stereo unspecified),-9.6%,5.8µM*,4.4,-0.5%,14.3%
